Drawing on PubChem BioAssay AID485364 (National Center for Advancing Translational Sciences (NCATS), 2010), this text covers Potency for 28 compounds.

Out of some 360,000 compounds screened, about 11,000 (3.1%) were called active. Where a call stands in place of a potency, no number is given. Not shown: some 4% with an inconclusive outcome. The sample holds actives, similar compounds and a random draw of the others, so the mix is not that of the screen. The call rests on the fitted dose curve; in most records, active means well fitted inhibition curve with a large enough effect; inconclusive means small, poorly fitted or top-dose-only effect; inactive means no such curve, though single readings can be large or run the other way.
Potency means the concentration at half of the fitted maximal effect.

In this test the target is Schistosoma mansoni thioredoxin glutathione reductase (TGR) (UniProt Q962Y6). The experiment in a line: qHTS Assay for the Inhibitors of Schistosoma Mansoni Peroxiredoxins. Further: nearly all actives have a fitted effect of over 60% in size. The following applies: purified TGR, DTNB reduction, TNB absorbance 405 nm; series mostly up to 114 µM. The gist of the method: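 TGR 20 nM + NADPH 100 uM (dispensed conc.), cpd preinc 15 min RT; start with NADPH (500 uM addition) then DTNB (15 mM addition). Kinetic TNB absorbance, 405 nm filter. Four-parameter Hill fit across titration.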
A general note: In qHTS, concentration-response curves come from the screen itself.
On to `CC(C)CCN1CCN(Cc2ccc(C(F)(F)F)cc2)CC1CCO` (stereo not drawn), for which the Potency entry was “inactive”. As to `Cc1cc(-c2ccc(/C=N/n3cnnc3)o2)c([N+](=O)[O-])cc1C`, the Potency is 35.5 µM (active). For `O=C(c1ccccc1F)N1CCC(c2nc3c(nnn3Cc3cccc(F)c3)c(=O)[nH]2)CC1`, the Potency entry is “inactive”. Turning to `CC(C)(C)c1ccc(C(=O)Nc2ccc3c(c2)CCCN3C(=O)c2cccs2)cc1`, the Potency result is “inactive”. Take `CCOC(=O)c1c(C)[nH]c(CCC(=O)NCCCN2CCN(c3cc(C)ccc3C)CC2)c1C`: the Potency result was “inactive”. Regarding `CCCN1CCN(CCCNC(=O)Cn2nc(CC)n3c(cc4occc43)c2=O)CC1`, the Potency result was “inactive”. As for `C=CCOC(=O)C1=C[C@@H](c2ccccc2)C[C@@H](OCc2ccc(CO)cc2)O1`, the entry is “inactive”; as for `C[C@@H]1C[C@@H]2O[C@H]2/C=C\C=C\C(=O)Cc2c(Cl)c(O)cc(O)c2C(=O)O1`, 4.47 µM (active); as for `COc1cccc(N(CC(=O)N2CCc3ccccc3C2)S(C)(=O)=O)c1`, “inactive”. Turning to `COc1ccccc1CNc1nc2ccc(Cl)cc2n2cnnc12`, the Potency entry was “inactive”.

Take `CC1(C)CCSC(/C=C/c2ccccc2)=N1`: the Potency is 17.8 µM (active). On to `COc1ccccc1NC(=O)c1cc(S(=O)(=O)NCCc2ccccc2)ccc1F`, for which the Potency entry is “inactive”.

On to `O=[N+]([O-])c1ccc(N=Cc2c(O)ccc3ccccc23)cc1`, for which the Potency is 22.4 µM (active).

In the case of `O=C(Cn1c(-c2cccs2)cc2ccccc21)NCCc1ccc(Cl)cc1`, the Potency entry is “inactive”. As for `Cc1ccc(N2CCN(S(=O)(=O)c3ccc(F)cc3)CC2)c(C)c1`, the entry is “inactive”; as for `O=C(NC1(C(F)(F)F)N=C(c2ccccc2)N(C2CCCCC2)C1=O)c1ccccc1F` (stereo not drawn), “inactive”. With `CC1(C)Cc2ccccc2-c2[nH]c(=S)[nH]c(=O)c21` the entry was “inactive”. Consider `Cc1nn(CC(=O)O)c(=O)c2cc3cc(F)ccc3n12`, for which the Potency result was “inactive”. On to `CCOC(=O)c1oc2ccc(S(=O)(=O)n3nc(-c4ccccc4OC)cc3N)cc2c1C`, for which the Potency entry is “inactive”. For the compound `Cc1ccc(C(=O)N/N=C\c2cc(Br)c(Br)o2)cn1`, the Potency was 22.4 µM (active). For the compound `COC(=O)c1cc(NC(=O)CCS(=O)(=O)c2cc(Br)cc3c2N(C(=O)C2CC2)CC3)cc(C(=O)OC)c1`, the Potency entry was “inactive”.

For `CCOC(=O)c1cc(NC(=O)c2ccc(F)cc2)c(=O)n2c1oc1ccccc12`, the Potency entry was “inactive”. Regarding `COc1ccc(CNC(=O)Cn2nnc(-c3ccc(S(C)(=O)=O)cc3)n2)cc1`, the Potency result is “inactive”. With `Cc1ccc(NC(=O)CCCn2c(=O)c3cccn3c3ccccc32)cc1Cl`, the Potency entry was “inactive”. For the compound `O=C(CN1C(=O)CCn2nc(-c3ccccc3)cc21)NCc1ccccc1`, the Potency entry is “inactive”. As for `Cc1onc(-c2ccc(F)cc2F)c1C(=O)Nc1cccc(C(F)(F)F)c1`, the Potency result was “inactive”. On to `Cc1sc2ncn(CC(=O)N3CCN(c4ccc(F)cc4)CC3)c(=O)c2c1S(=O)(=O)N1CCN(c2ncccn2)CC1`, for which the Potency entry is “inactive”.

As for `CC(C)c1ccc(NC(=O)Cn2nnc(C(=O)NCCc3ccccc3)c2N)cc1`, the Potency result was “inactive”.
